Common to all, as to design: scale not given: direction of the effect not stated beside the values
In experiment [1] the target is Protein translocase subunit SecA (Escherichia coli (strain K12)) (UniProt P10408). The experiment is described as follows: Assay to Identify E. coli SecA ATPase Inhibitors. The note with it: 30 µM. Type of experiment: functional.
Experiment [2] deals with T1, Ubiquitin-activating enzyme e1, putative (Leishmania donovani (strain BPK282A1)) (UniProt E9BSI1).
T1 sequence (whole entry): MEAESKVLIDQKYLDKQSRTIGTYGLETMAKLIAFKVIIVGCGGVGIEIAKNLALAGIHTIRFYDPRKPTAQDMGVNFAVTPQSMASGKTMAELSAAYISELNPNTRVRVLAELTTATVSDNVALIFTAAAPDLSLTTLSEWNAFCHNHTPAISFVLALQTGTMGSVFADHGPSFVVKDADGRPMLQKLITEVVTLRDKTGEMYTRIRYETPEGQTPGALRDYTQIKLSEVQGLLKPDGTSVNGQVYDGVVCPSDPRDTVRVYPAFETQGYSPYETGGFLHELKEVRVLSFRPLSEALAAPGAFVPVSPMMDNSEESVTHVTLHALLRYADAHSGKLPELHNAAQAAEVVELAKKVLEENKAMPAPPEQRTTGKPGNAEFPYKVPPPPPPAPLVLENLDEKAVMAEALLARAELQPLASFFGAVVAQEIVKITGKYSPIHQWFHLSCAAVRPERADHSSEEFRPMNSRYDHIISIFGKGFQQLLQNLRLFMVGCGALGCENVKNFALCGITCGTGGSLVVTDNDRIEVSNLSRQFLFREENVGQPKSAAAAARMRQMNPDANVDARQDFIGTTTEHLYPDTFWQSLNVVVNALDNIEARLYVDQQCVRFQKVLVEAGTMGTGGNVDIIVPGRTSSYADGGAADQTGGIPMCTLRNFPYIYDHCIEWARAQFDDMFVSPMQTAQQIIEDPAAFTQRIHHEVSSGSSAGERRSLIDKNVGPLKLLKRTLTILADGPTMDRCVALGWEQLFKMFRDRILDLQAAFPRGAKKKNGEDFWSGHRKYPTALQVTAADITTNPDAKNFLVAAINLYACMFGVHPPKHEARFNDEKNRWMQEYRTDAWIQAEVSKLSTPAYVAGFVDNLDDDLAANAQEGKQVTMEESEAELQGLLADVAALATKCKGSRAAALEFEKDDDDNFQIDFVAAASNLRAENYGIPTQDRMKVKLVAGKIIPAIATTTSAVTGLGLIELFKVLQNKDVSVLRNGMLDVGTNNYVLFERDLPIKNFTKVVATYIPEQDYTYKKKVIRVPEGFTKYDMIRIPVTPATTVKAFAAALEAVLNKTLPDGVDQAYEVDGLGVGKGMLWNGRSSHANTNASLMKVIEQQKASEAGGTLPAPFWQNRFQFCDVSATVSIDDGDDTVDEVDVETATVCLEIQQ
The experiment is described as follows: Leishmania donovani Ubiquitin Activating Enzyme (LdE1). The class given is functional. To be noted: 30 µM.

For experiment [3], the target named is AMP-activated protein kinase, AMPK (Homo sapiens) (UniProt P54646+O43741+P54619+Q9UGJ0+Q9Y478+Q13131+Q9UGI9). The experiment is described as follows: AMP-dependent Kinase enzyme assay. An in vitro enzyme assay that detects ADP turnover that is directly proportional to AMPK activity. This uses naive AMPK that is activated during the assay with MK-8722. The class given is functional. To be noted: 30 µM.

Experiment [4] addresses Sialic acid-binding Ig-like lectin 9 (Homo sapiens) (UniProt Q9Y336). The experiment is described as follows: Hs-Siglec9 ALPHAscreen SOP 20170721. The note with it: 10 µM. (Bead proximity is the source of the signal in Alpha formats.)
In experiment [5] the test system is Trypanosoma cruzi. The experiment is described as follows: Trypanosoma cruzi phosphomannomutase and mannose-1-phosphate guanylyltransferase assay. The note with it: 10 µM. Type of experiment: functional.
Experiment [6] concerns the target T2, Arginase-2, mitochondrial (Homo sapiens) (UniProt P78540).
T2 sequence (whole entry): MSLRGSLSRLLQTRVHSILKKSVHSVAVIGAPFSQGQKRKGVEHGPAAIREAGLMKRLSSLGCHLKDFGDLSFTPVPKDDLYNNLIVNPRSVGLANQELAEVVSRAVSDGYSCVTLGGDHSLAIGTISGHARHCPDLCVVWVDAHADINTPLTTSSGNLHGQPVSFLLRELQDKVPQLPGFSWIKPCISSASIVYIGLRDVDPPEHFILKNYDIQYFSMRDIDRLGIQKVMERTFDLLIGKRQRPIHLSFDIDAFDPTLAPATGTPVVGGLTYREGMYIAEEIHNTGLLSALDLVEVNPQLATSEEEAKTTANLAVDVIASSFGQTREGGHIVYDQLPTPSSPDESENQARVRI
The experiment is described as follows: in vitro enzyme assay to detect the production of urea directly proportional to the activity of Arginase II. Also: in the data most compounds retested in dose-response had high values. The note with it: 33.3 µM. The class given is functional.

For experiment [7], the target named is T3, Proteasome subunit beta (Trypanosoma cruzi) (UniProt O96673).
T3 sequence (whole entry): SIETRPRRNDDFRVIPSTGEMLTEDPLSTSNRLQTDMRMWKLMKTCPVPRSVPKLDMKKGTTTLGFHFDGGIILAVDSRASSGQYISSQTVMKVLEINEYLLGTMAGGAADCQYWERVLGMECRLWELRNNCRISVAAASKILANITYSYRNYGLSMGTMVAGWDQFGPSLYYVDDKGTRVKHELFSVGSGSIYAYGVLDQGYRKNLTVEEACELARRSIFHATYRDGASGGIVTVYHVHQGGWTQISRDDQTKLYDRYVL
The experiment is described as follows: Trypanosoma cruzi proteasome chymotrypsin-like activity (TcProtChymo) assay. Also: in the data most compounds retested in dose-response had high values. The class given is functional. To be noted: 9.37 µM.

The species entered for experiment [8] is Homo sapiens. The experiment is described as follows: To identify inhibition of the IFN signalling (Jak-Stat) pathway via expression of an eGFP reporter gene under the control of an IFN-stimulated response element (ISRE) containing MxA promoter. The class given is functional. The note with it: 30 µM. For orientation: Reporter assays use an easily measured gene product as a stand-in for the process of interest.

Experiment [9] addresses T4, Tyrosyl-tRNA synthetase, putative (Trypanosoma cruzi (strain CL Brener)) (UniProt Q4DSP6).
T4 sequence (whole entry): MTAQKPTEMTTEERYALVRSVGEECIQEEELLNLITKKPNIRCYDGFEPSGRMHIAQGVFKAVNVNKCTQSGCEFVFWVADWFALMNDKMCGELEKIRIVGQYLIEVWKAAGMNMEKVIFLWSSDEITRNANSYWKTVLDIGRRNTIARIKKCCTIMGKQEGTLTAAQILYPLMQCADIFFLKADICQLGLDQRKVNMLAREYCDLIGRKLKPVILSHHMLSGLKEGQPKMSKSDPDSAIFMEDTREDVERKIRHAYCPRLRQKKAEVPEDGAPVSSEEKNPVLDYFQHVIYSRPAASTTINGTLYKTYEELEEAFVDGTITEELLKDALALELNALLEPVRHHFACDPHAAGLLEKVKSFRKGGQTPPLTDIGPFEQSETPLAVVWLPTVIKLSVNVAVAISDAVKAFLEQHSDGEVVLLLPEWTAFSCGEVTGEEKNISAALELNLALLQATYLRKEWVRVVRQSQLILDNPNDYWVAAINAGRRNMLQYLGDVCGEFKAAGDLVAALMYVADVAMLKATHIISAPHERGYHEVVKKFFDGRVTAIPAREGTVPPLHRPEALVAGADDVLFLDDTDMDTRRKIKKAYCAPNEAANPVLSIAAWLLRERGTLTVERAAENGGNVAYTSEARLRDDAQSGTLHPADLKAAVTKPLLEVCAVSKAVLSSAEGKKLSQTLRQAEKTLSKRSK
The experiment is described as follows: Trypanosoma cruzi tyrosyl tRNA synthetase (TcYRS) _High Tyrosine SOP. Also: in the data most compounds retested in dose-response had high values. Type of experiment: functional. The note with it: 30 µM.

Experiment [10] has as its target T4, Tyrosyl-tRNA synthetase, putative (Trypanosoma cruzi (strain CL Brener)). The experiment is described as follows: Trypanosoma cruzi tyrosyl tRNA synthetase (TcYRS) SOP. Type of experiment: functional. The note with it: 30 µM.
In experiment [11] the target is Chromo domain-containing protein 1 (Saccharomyces cerevisiae (strain ATCC 204508 / S288c) (Baker's yeast)) (UniProt P32657). The experiment is described as follows: ScCHD-1 Enzyme Inhibition Assay. Also: in the data most compounds retested in dose-response had high values. Type of experiment: functional. To be noted: 30 µM.

For part of these data: Measured potencies and affinities stand elsewhere.

Chromo domain-containing protein 1 (Saccharomyces cerevisiae (strain ATCC 204508 / S288c) (Baker's yeast)), sequence (P32657 whole entry, the tested form may be a part): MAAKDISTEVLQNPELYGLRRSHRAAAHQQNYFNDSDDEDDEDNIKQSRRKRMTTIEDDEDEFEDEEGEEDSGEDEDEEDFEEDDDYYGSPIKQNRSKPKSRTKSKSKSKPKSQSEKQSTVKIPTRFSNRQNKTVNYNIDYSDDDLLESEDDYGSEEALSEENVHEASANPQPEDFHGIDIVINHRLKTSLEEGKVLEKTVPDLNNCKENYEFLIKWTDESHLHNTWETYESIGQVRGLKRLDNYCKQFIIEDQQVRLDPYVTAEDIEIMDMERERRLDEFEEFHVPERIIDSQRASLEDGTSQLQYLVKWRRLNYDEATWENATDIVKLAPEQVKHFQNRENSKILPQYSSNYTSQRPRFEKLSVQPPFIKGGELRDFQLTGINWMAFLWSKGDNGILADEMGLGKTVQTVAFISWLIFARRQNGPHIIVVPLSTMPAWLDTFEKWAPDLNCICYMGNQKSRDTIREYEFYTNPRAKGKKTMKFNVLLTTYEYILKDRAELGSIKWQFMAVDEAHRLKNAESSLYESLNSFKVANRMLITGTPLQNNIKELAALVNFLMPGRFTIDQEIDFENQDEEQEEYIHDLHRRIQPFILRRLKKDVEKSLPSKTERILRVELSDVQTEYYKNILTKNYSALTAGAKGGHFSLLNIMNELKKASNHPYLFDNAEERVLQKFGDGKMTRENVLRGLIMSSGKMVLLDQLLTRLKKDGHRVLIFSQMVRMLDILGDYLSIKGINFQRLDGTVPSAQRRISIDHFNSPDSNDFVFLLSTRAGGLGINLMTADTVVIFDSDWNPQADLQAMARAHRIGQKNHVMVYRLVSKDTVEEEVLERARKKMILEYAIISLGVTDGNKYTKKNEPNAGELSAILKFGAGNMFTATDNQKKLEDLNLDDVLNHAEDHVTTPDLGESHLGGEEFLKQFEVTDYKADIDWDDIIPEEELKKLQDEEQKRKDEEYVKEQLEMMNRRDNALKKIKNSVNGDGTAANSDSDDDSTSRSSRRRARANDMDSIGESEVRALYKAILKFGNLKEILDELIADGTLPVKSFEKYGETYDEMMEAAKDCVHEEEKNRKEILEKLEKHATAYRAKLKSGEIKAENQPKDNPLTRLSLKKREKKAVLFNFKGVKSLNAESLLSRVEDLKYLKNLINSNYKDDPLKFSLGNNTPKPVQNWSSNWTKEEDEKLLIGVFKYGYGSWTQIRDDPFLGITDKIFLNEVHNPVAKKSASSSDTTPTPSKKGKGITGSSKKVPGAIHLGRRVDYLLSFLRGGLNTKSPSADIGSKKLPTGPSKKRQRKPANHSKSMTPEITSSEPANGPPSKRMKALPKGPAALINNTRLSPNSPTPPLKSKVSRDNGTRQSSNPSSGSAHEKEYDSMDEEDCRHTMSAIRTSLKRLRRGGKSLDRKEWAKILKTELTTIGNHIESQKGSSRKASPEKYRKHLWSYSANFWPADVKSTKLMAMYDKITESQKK
Protein translocase subunit SecA (Escherichia coli (strain K12)), sequence (P10408 whole entry): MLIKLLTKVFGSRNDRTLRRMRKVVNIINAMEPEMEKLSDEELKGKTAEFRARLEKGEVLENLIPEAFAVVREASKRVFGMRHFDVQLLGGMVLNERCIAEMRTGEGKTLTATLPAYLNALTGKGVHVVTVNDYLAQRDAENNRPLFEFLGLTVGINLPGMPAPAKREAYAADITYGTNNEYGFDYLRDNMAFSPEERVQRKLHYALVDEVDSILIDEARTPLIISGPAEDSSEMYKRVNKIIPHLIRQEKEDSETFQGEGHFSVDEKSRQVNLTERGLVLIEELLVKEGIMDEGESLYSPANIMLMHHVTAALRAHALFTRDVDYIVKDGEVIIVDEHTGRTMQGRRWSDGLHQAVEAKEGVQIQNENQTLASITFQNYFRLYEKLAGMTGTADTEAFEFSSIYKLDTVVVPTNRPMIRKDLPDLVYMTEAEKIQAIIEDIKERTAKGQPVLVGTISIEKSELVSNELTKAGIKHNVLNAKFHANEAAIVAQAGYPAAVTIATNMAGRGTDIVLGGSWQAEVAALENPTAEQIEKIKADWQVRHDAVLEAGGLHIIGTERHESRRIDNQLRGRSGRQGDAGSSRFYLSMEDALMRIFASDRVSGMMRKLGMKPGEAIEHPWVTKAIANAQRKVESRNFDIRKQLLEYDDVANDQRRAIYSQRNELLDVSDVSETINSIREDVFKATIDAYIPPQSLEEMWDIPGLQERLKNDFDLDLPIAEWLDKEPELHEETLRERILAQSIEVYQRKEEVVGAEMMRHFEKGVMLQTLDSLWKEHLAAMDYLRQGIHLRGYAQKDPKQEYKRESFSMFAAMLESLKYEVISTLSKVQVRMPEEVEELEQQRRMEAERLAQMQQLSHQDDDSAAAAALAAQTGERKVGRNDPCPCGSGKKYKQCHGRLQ
Sialic acid-binding Ig-like lectin 9 (Homo sapiens), sequence (Q9Y336 whole entry): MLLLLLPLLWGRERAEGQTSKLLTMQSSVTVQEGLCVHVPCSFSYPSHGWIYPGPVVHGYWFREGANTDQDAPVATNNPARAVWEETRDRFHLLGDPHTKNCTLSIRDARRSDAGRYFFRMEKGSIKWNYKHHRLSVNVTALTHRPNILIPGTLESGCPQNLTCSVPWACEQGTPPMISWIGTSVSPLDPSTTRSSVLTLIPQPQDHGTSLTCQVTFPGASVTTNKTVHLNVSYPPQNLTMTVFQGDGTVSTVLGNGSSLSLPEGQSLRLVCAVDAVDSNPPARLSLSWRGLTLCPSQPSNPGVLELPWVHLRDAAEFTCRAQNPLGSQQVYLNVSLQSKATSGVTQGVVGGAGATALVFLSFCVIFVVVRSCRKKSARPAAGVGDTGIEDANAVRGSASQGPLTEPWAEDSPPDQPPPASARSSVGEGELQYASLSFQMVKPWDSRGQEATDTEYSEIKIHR

For `Nc1ncc2c(n1)CN(C1CCCC1)C2=O`, the Percent Effect is -4.34% in [1]; 10.4% in experiment [2]; -3.73% in [3]; 9.11% in experiment [4]; 4.82% in experiment [5]; -168% in experiment [6]. Besides, the Percent Effect was 19.5% in [7]; -17.3% in [8]; 10.8% in [9]; 21% in [10]; 121% in [11].

For `COc1ccc(CNCC(C)Oc2ccccn2)cc1Br` (centres undefined), the Percent Effect in experiment [1] is 0.219%; in experiment [2] it was 17.3%; in experiment [3], -6.72%; in [4], 0.831%; in experiment [5] it was 5.3%; in experiment [6], -4.75%. The Percent Effect in experiment [7] was 9.8%; in experiment [8], 3.97%; in [9], 11.6%; in experiment [10], 12.8%; in experiment [11], -11.9%.

`Cc1nc(COC[C@]23COC[C@H]2CN(Cc2ccoc2)C3)cs1`: the Percent Effect is -4.99% in [1]; 0% in experiment [2]; -4.16% in experiment [3]; 13.2% in experiment [4]; 6.94% in experiment [5]; 0.248% in experiment [6]. In addition, the Percent Effect in experiment [7] was -2.49%; in experiment [8], -33.4%; in [9], 3.23%; in experiment [10], 11.1%; in experiment [11], -1.94%.

On to `CCc1nc2n(n1)CC(NCC(=O)Nc1nccs1)CC2` (centres undefined), for which the Percent Effect in [1] was -2.54%; in experiment [2], -2.53%; in experiment [3], -11.6%; in experiment [4], -5.43%; in [5] it was -5.95%; in experiment [6], -1.9%. In addition, the Percent Effect in experiment [7] is -0.737%; in [8], 15.1%; in experiment [9] it was 2.46%; in experiment [10], -8.86%; in experiment [11] it was -2.63%.

On to `O=C(NCC1CC1)[C@H]1C[C@H]2OCC[C@H]2N(CCc2ccccc2)C1`, for which the Percent Effect in experiment [1] is -3.05%; in experiment [2], 2.7%; in experiment [3] it was 0.431%; in experiment [4], -3.87%; in experiment [5], -5.96%; in experiment [6], -1.59%. For the same compound, the Percent Effect in experiment [7] is 16.4%; in experiment [8], 0.915%; in experiment [9] it was 2.16%; in experiment [10] it was 5.13%; in [11], -1.91%.

In the case of `Cc1ccc(CN2CCc3ncnc(C4CCOC4)c3CC2)s1` (centres undefined), the Percent Effect in experiment [1] was 1.24%; in experiment [2], 10.7%; in experiment [3], 1.52%; in experiment [4], 6.88%; in experiment [5] it was -2.51%; in [6], -41.4%. Besides, the Percent Effect in experiment [7] is 5.98%; in experiment [8], 18.1%; in experiment [9] it was 5.21%; in [10] it was 25%; in experiment [11], -6.72%.

Regarding `COCC1c2c(cnn2CC2CCOCC2)CCN1Cc1ccoc1` (centres undefined), the Percent Effect in experiment [1] is -3.48%; in [2], 8.11%; in experiment [3] it was 4.63%; in [4], 0.649%; in [5], 1.76%; in [6], 4.17%. Besides, the Percent Effect in [7] is 16%; in experiment [8] it was -5.7%; in experiment [9], 10.9%; in experiment [10], 11%; in experiment [11], -3.93%.

`CC(C)CCc1noc(CN2CCCN(C(=O)c3ccco3)CC2)n1`: the Percent Effect in [1] is -5.45%; in [2] it was -8.22%; in [3], -0.00644%; in experiment [4] it was 4.33%; in experiment [5], 2.38%; in experiment [6], -11.2%. For the same compound, the Percent Effect in experiment [7] was 3.68%; in experiment [8], 7.02%; in experiment [9], 3.12%; in [10] it was 3.7%; in [11], -3.57%.

Take `Cn1ccc(CN2CCC(Oc3ccccc3)CC2)cc1=O`: the Percent Effect is -4.18% in experiment [1]; 18.2% in experiment [2]; -0.911% in experiment [3]; 1.02% in [4]; -1.69% in experiment [5]; -0.356% in [6]. The Percent Effect in experiment [7] was 4.05%; in experiment [8], -2.92%; in experiment [9] it was 11.7%; in [10] it was 24.4%; in experiment [11] it was -10.1%.

These data come from ChEMBL document CHEMBL3988442, “University of Dundee, Small-Polar-MMV Screening Library” (2021).
